{"source": "the supplement of paper PMC8728848", "binders": {"B1": {"name": "Morniga (Morus nigra) (protein)", "chain": "MAGTSTNTQTTGTSQTVEVGLWGGPGGNAWDDGSYTGIREINLSHGDAIGAFSVIYDLNGQPFTGPTHPGNEPSFKTVKITLDFPNEFLVSVSGYTGVLPRLATGKDVIRSLTFKTNKKTYGPYGKEEGTPFSLPIENGLIVGFKGRSGFVVDAIGVHLS"}}, "assay_in_all_cases": "glycan array binding signal (z-score within array); higher = stronger binding", "settings_in_all_cases": "glycan notation: IUPAC condensed, linker removed", "key": {"[1]": {"biological_target": "Fuc(a1-2)Gal(b1-3)GalNAc(b1-4)[Neu5Ac(a2-3)]Gal(b1-4)Glc", "how_it_was_run": "(§1)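 Glycan array data were curated from 3228 arrays in the Consortium for Functional Glycomics database and kept only where the protein sequence was available. Glycan names were converted to IUPAC-condensed notation, and columns mapping to the same glycan were averaged. The binding signal is a within-array Z-score, averaged across arrays of the same protein sequence at different concentrations or buffers and across linkers. Negative Z-scores can be read as non-binding.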"}, "[2]": {"biological_target": "Fuc(a1-2)Gal(b1-3)GlcNAc6S", "how_it_was_run": "as §1"}, "[3]": {"biological_target": "Fuc(a1-2)Gal(b1-3)[Fuc(a1-4)]GlcNAc(b1-2)Man(a1-3)[Fuc(a1-2)Gal(b1-3)[Fuc(a1-4)]GlcNAc(b1-2)Man(a1-6)]Man(b1-4)GlcNAc(b1-4)GlcNAc", "how_it_was_run": "as §1"}, "[4]": {"biological_target": "Fuc(a1-2)[Gal(a1-3)]Gal(b1-3)GlcNAc", "how_it_was_run": "as §1"}, "[5]": {"biological_target": "Fuc(a1-2)[Gal(a1-3)]Gal(b1-4)[Fuc(a1-3)]GlcNAc(b1-3)GalNAc", "how_it_was_run": "as §1"}, "[6]": {"biological_target": "Fuc(a1-2)[GalNAc(a1-4)]Gal(b1-4)GlcNAc", "how_it_was_run": "as §1"}, "[7]": {"biological_target": "Fuc(a1-3)[Gal(b1-4)]GlcNAc(b1-2)Man(a1-3)[Fuc(a1-3)[Gal(b1-4)]GlcNAc(b1-2)Man(a1-6)]Man(b1-4)GlcNAc(b1-4)[Fuc(a1-6)]GlcNAc", "how_it_was_run": "as §1"}, "[8]": {"biological_target": "Fuc(a1-3)[Gal3S(b1-4)]GlcNAc6S", "how_it_was_run": "as §1"}, "[9]": {"biological_target": "Gal(a1-3)Gal(b1-4)[Fuc(a1-3)]GlcNAc(b1-2)Man(a1-3)[Gal(a1-3)Gal(b1-4)[Fuc(a1-3)]GlcNAc(b1-2)Man(a1-6)]Man(b1-4)GlcNAc(b1-4)GlcNAc", "how_it_was_run": "as §1"}, "[10]": {"biological_target": "Gal(a1-4)Gal(b1-4)GlcNAc(b1-3)Gal(b1-4)Glc", "how_it_was_run": "as §1"}, "[11]": {"biological_target": "Gal(b1-3)Gal(b1-4)GlcNAc(b1-2)Man(a1-3)[Gal(b1-3)Gal(b1-4)GlcNAc(b1-2)Man(a1-6)]Man(b1-4)GlcNAc(b1-4)GlcNAc", "how_it_was_run": "as §1"}, "[12]": {"biological_target": "Gal(b1-4)GlcNAc(b1-2)Man(a1-3)Man(b1-4)GlcNAc(b1-4)GlcNAc", "how_it_was_run": "as §1"}, "[13]": {"biological_target": "Gal(b1-4)GlcNAc(b1-2)Man(a1-3)[Gal(b1-4)GlcNAc(b1-2)][GlcNAc(b1-4)]Man(b1-4)GlcNAc(b1-4)GlcNAc", "how_it_was_run": "as §1"}, "[14]": {"biological_target": "Gal(b1-4)GlcNAc(b1-2)Man(a1-3)[Man(a1-6)]Man(b1-4)GlcNAc(b1-4)GlcNAc", "how_it_was_run": "as §1"}, "[15]": {"biological_target": "Gal(b1-4)GlcNAc(b1-2)Man(a1-6)[Man(a1-3)]Man(b1-4)GlcNAc(b1-4)GlcNAc", "how_it_was_run": "as §1"}, "[16]": {"biological_target": "Gal(b1-4)GlcNAc(b1-2)[Gal(b1-4)GlcNAc(b1-6)]Man(a1-6)[Gal(b1-4)GlcNAc(b1-2)Man(a1-3)]Man(b1-4)GlcNAc(b1-4)[Fuc(a1-6)]GlcNAc", "how_it_was_run": "as §1"}, "Gal(b1-6)Gal": {"biological_target": "Gal(b1-6)Gal", "how_it_was_run": "as §1"}, "Gal3S6S(b1-4)GlcNAc6S": {"biological_target": "Gal3S6S(b1-4)GlcNAc6S", "how_it_was_run": "as §1"}, "Gal6S(b1-3)GlcNAc": {"biological_target": "Gal6S(b1-3)GlcNAc", "how_it_was_run": "as §1"}, "Gal6S(b1-4)GlcNAc6S": {"biological_target": "Gal6S(b1-4)GlcNAc6S", "how_it_was_run": "as §1"}, "GalNAc(b1-3)GalNAc": {"biological_target": "GalNAc(b1-3)GalNAc", "how_it_was_run": "as §1"}, "GlcA(b1-3)Gal": {"biological_target": "GlcA(b1-3)Gal", "how_it_was_run": "as §1"}, "[17]": {"biological_target": "GlcNAc(a1-4)Gal(b1-4)GlcNAc", "how_it_was_run": "as §1"}, "[18]": {"biological_target": "GlcNAc(a1-4)Gal(b1-4)GlcNAc(b1-3)Gal(b1-4)GlcNAc(b1-3)Gal(b1-4)GlcNAc", "how_it_was_run": "as §1"}, "[19]": {"biological_target": "GlcNAc(b1-4)GlcNAc(b1-4)GlcNAc(b1-4)GlcNAc(b1-4)GlcNAc", "how_it_was_run": "as §1"}, "[20]": {"biological_target": "Man(a1-2)Man(a1-3)[Man(a1-2)Man(a1-6)]Man(a1-6)[Man(a1-2)Man(a1-2)Man(a1-3)]Man", "how_it_was_run": "as §1"}, "[21]": {"biological_target": "Man(a1-3)[Man(a1-6)]Man(a1-6)[Man(a1-2)Man(a1-3)]Man(b1-4)GlcNAc(b1-4)GlcNAc", "how_it_was_run": "as §1"}, "[22]": {"biological_target": "Man(a1-3)[Man(a1-6)]Man(b1-4)GlcNAc(b1-4)GlcNAc", "how_it_was_run": "as §1"}, "[23]": {"biological_target": "Man(a1-3)[Man(a1-6)]Man(b1-4)GlcNAc(b1-4)[Fuc(a1-6)]GlcNAc", "how_it_was_run": "as §1"}, "[24]": {"biological_target": "Neu5Ac(a2-3)Gal(b1-3)GlcNAc(b1-3)Gal(b1-3)GlcNAc", "how_it_was_run": "as §1"}}, "note": "The full list was thinned out, with the strongest signals kept by preference."}
{"binder": "B1", "values": [{"measurement": "glycan array binding signal (z-score)", "setting": "[1]", "value": -0.335}, {"measurement": "glycan array binding signal (z-score)", "setting": "[2]", "value": -0.321}, {"measurement": "glycan array binding signal (z-score)", "setting": "[3]", "value": -0.19}, {"measurement": "glycan array binding signal (z-score)", "setting": "[4]", "value": -0.332}, {"measurement": "glycan array binding signal (z-score)", "setting": "[5]", "value": -0.329}, {"measurement": "glycan array binding signal (z-score)", "setting": "[6]", "value": -0.34}, {"measurement": "glycan array binding signal (z-score)", "setting": "[7]", "value": -0.304}, {"measurement": "glycan array binding signal (z-score)", "setting": "[8]", "value": -0.324}, {"measurement": "glycan array binding signal (z-score)", "setting": "[9]", "value": 0.347}, {"measurement": "glycan array binding signal (z-score)", "setting": "[10]", "value": -0.341}, {"measurement": "glycan array binding signal (z-score)", "setting": "[11]", "value": 4.04}, {"measurement": "glycan array binding signal (z-score)", "setting": "[12]", "value": 4.3}, {"measurement": "glycan array binding signal (z-score)", "setting": "[13]", "value": 1.41}, {"measurement": "glycan array binding signal (z-score)", "setting": "[14]", "value": 4.49}, {"measurement": "glycan array binding signal (z-score)", "setting": "[15]", "value": 4.24}, {"measurement": "glycan array binding signal (z-score)", "setting": "[16]", "value": 1.6}, {"measurement": "glycan array binding signal (z-score)", "setting": "Gal(b1-6)Gal", "value": -0.326}, {"measurement": "glycan array binding signal (z-score)", "setting": "Gal3S6S(b1-4)GlcNAc6S", "value": -0.316}, {"measurement": "glycan array binding signal (z-score)", "setting": "Gal6S(b1-3)GlcNAc", "value": -0.338}, {"measurement": "glycan array binding signal (z-score)", "setting": "Gal6S(b1-4)GlcNAc6S", "value": -0.337}, {"measurement": "glycan array binding signal (z-score)", "setting": "GalNAc(b1-3)GalNAc", "value": -0.327}, {"measurement": "glycan array binding signal (z-score)", "setting": "GlcA(b1-3)Gal", "value": -0.333}, {"measurement": "glycan array binding signal (z-score)", "setting": "[17]", "value": -0.296}, {"measurement": "glycan array binding signal (z-score)", "setting": "[18]", "value": -0.327}, {"measurement": "glycan array binding signal (z-score)", "setting": "[19]", "value": -0.335}, {"measurement": "glycan array binding signal (z-score)", "setting": "[20]", "value": -0.327}, {"measurement": "glycan array binding signal (z-score)", "setting": "[21]", "value": 4.19}, {"measurement": "glycan array binding signal (z-score)", "setting": "[22]", "value": 5.03}, {"measurement": "glycan array binding signal (z-score)", "setting": "[23]", "value": 4.02}, {"measurement": "glycan array binding signal (z-score)", "setting": "[24]", "value": -0.332}]}
